These results are taken from article PMC4336329 (PLoS ONE, 2015).

The campaign covered roughly 310,000 compounds. About 2,200 (0.71%) showed an effect of 50% or more. The effect is printed as a negative number. The sample as a whole holds a higher share of strong results than the screen did.

human ether-à-go-go-related gene (hERG) potassium channel, sequence (Q12809 whole entry, looked up): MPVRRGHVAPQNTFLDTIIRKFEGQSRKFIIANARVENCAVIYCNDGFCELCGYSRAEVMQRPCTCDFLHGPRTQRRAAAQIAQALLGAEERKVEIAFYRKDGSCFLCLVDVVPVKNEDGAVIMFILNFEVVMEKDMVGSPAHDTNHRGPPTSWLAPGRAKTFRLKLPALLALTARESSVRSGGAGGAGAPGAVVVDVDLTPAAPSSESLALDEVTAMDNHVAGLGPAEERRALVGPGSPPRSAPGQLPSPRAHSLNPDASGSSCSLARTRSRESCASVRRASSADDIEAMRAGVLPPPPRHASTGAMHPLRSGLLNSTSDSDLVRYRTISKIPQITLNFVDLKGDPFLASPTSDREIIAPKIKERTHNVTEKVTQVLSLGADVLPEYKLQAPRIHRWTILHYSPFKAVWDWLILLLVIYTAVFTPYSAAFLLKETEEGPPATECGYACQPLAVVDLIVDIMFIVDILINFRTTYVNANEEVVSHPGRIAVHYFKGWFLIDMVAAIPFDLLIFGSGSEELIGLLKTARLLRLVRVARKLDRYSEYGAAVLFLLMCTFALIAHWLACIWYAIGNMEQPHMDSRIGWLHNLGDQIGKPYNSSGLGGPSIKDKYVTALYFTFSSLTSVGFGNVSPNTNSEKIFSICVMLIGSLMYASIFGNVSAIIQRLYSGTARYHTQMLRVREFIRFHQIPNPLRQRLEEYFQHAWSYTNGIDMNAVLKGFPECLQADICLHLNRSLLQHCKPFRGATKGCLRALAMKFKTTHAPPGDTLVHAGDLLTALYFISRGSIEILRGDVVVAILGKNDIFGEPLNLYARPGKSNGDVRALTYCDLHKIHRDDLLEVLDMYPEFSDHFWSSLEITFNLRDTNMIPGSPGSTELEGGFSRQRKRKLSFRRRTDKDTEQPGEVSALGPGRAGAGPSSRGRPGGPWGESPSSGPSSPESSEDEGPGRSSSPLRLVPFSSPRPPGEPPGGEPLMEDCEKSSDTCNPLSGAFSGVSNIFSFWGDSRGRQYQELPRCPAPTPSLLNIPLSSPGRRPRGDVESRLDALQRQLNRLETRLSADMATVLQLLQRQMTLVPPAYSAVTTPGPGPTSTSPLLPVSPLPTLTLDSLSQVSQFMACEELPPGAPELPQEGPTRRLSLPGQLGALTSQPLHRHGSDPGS

The assay addresses human ether-à-go-go-related gene (hERG) potassium channel (human, UniProt Q12809). Nature of the assay: primary screen, population patch clamp on CHO cells stably expressing hERG; higher = less effect of the substance.
Regarding `CCOc1ccc(NS(=O)(=O)c2ccc3ncsc3c2)cc1`, the “hERG current change (%, negative = inhibition) at 1uM” value came to 12.1%.
On to `COc1ccc(-n2nc([N+](=O)[O-])c(=NC3CCN(Cc4ccccc4)CC3)n2O)cc1`, for which the “hERG current change (%, negative = inhibition) at 1uM” value is listed as -6.46%.
With `COc1ccc(CN2CCCC(C(=O)c3cccc(OC(C)C)c3)C2)cc1Cn1cccn1` (stereo not drawn), the “hERG current change (%, negative = inhibition) at 1uM” value came to -3.41%.
Turning to `COc1ccc2c(c1OC)C(=O)OC2C1c2c(cc3c(c2OC)OCO3)CCN1C.Cl` (stereo not drawn), the “hERG current change (%, negative = inhibition) at 1uM” value is on record as 9.06%.
As for `CCCOc1ccc(OCCN2CCCC(C)C2)cc1.O=C(O)C(=O)O` (stereo not drawn), the “hERG current change (%, negative = inhibition) at 1uM” value was determined as 0.638%.
Take `CCN1CCN(c2nc3c(c(=O)[nH]c(=O)n3C)n2CCCc2ccccc2)CC1`: the “hERG current change (%, negative = inhibition) at 1uM” value is recorded as -81.5%.
Take `CN1CCN(CCNC(=O)Nc2ccc([N+](=O)[O-])cc2)CC1`: the “hERG current change (%, negative = inhibition) at 1uM” value turned out to be 10.7%.
On to `CC(NS(=O)(=O)/C=C/c1ccccc1)C(=O)O` (stereo not drawn), for which the “hERG current change (%, negative = inhibition) at 1uM” value was found to be 12.5%.
On to `Cc1oc(-c2ccc(Cl)cc2)nc1CN1CCC(C(=O)N2CCc3ccccc3C2)CC1`, for which the “hERG current change (%, negative = inhibition) at 1uM” value is listed as -56.7%.
For `COc1cccc(C(=O)N2CCN(C3CCCCC3)CC2)c1.O=C(O)C(=O)O`, the “hERG current change (%, negative = inhibition) at 1uM” value was determined as 6.64%.
As to `C/C(=N/NC(=O)c1ccc(C)nc1)c1ccc2c(c1)CCCC2`, the “hERG current change (%, negative = inhibition) at 1uM” value was -4.02%.
On to `CCOc1ccc(NC(=O)COc2ccc3c(c2)OCO3)cc1`, for which the “hERG current change (%, negative = inhibition) at 1uM” value was 7.57%.
Consider `COc1ccc(C(=O)N2CCCN(C)CC2)c(OC)c1`, for which the “hERG current change (%, negative = inhibition) at 1uM” value is reported as 11%.
`COc1ccc(/C=C/CN2CCN(Cc3ccc(F)cc3)C(CCO)C2)cc1` (stereo not drawn): the “hERG current change (%, negative = inhibition) at 1uM” value was -3.48%.
For `CCN1C(=O)N(CC)C2NC(=S)NC21` (stereo not drawn), the “hERG current change (%, negative = inhibition) at 1uM” value is 7.44%.
In the case of `CC1=[N+]([O-])C2(N)CCc3nonc3C2(O)C1` (stereo not drawn) it was 6.29%; in that of `O=C(Nc1ccc2oc(-c3ccccc3F)nc2c1)c1ccc2c(c1)OCCO2`, 3.14%.
In the case of `Cc1ccc(C(=O)N2CCN(c3ccccc3)CC2)cc1NC(=O)c1ccco1`, the “hERG current change (%, negative = inhibition) at 1uM” value worked out at 1.43%.
On to `COc1ccc(C(=O)N=C2SC3CS(=O)(=O)CC3N2Cc2ccc(OC)c(OC)c2)cc1` (stereo not drawn), for which the “hERG current change (%, negative = inhibition) at 1uM” value is on record as 10.7%.
With `C[C@@H](CN1CCC(Cc2ccccc2)CC1)[C@@H](O)c1ccc(O)cc1.Cl`, the “hERG current change (%, negative = inhibition) at 1uM” value was -60.5%.
In the case of `CCC(=O)c1ccc(OCC(O)CN2CCOCC2)cc1` (stereo not drawn) it was 17.8%.
Turning to `N=c1c(C(=O)NCC2CCCO2)cc2c(=O)n3ccccc3nc2n1C1CCCCC1` (stereo not drawn), the “hERG current change (%, negative = inhibition) at 1uM” value is -79.2%.
With `O=C1CCN(CCc2ccccc2)CCN1[C@H](CSc1ccc(Br)cc1)c1ccccc1`, the “hERG current change (%, negative = inhibition) at 1uM” value is given as -18.8%.
Regarding `[Cl-].[NH3+]CCCn1c(C(=O)c2ccc(Cl)cc2)c2ccc(C(F)(F)F)cc2[n+]1[O-]`, the “hERG current change (%, negative = inhibition) at 1uM” value was -80.9%.
In the case of `Cc1cccn2c(=O)c3cc(C(=O)NC4CCCC4)c(=N)n(CCc4ccccc4)c3nc12`, the “hERG current change (%, negative = inhibition) at 1uM” value came out at -33.8%.
As for `COc1ccccc1NC(=O)C1CCCN(S(=O)(=O)c2ccc(-n3cnnn3)cc2)C1` (stereo not drawn), the “hERG current change (%, negative = inhibition) at 1uM” value was -23.5%.
As for `O=C(COc1ccccc1Cl)N1CCCC(N2CCN(c3ccc(F)cc3)CC2)C1` (stereo not drawn), the “hERG current change (%, negative = inhibition) at 1uM” value is -19.5%.
As for `CN1CCN(c2nc(Nc3ccc(F)cc3)nc(Nc3ccc(F)cc3)n2)CC1`, the figure is -0.878%.
As for `Cc1ccc(N(CC(O)CN2CCOCC2)S(=O)(=O)c2ccc([N+](=O)[O-])cc2)cc1` (stereo not drawn), the “hERG current change (%, negative = inhibition) at 1uM” value was -49.1%.
As for `COc1cc(OC)cc(C(=O)Nc2cccc3cccnc23)c1`, the figure is 19.3%; as for `COc1ccc(N2CCN(CC(O)COc3ccc(F)cc3)CC2)cc1.Cl` (stereo not drawn), -47.8%.
Consider `COc1ccc(C(=O)c2coc3ccc(O)c(CN(C)C)c23)cc1`, for which the “hERG current change (%, negative = inhibition) at 1uM” value is -29.3%.
In the case of `Clc1cccc(CSc2nnc(-c3cccnc3)n2Cc2ccco2)c1`, the “hERG current change (%, negative = inhibition) at 1uM” value is -61%.
Consider `CCOC(=O)C(Cc1ccccc1)(NC(C)=O)C(=O)OCC`, for which the “hERG current change (%, negative = inhibition) at 1uM” value is listed as 14.4%.
For the compound `CC(=O)C[C@H]1c2ccccc2S(=O)(=O)N1C1CCCC1`, the “hERG current change (%, negative = inhibition) at 1uM” value came to 14.6%.
For `COc1ccc(CN2CCN(c3ccccc3F)CC2)cc1O`, the “hERG current change (%, negative = inhibition) at 1uM” value is on record as -51.2%.
Take `O=C(ON=C1CCN(c2ccc([N+](=O)[O-])cc2)CC1)c1ccccc1`: the “hERG current change (%, negative = inhibition) at 1uM” value amounted to -26%.
Regarding `CC(C)(C)c1ccc(OCCCC(=O)N2CCOCC2)cc1`, the “hERG current change (%, negative = inhibition) at 1uM” value is listed as -2.13%.
For `O=C(NC1(C(F)(F)F)NC(=O)N(Cc2ccco2)C1=O)c1cccs1` (stereo not drawn), the “hERG current change (%, negative = inhibition) at 1uM” value is on record as 19.2%.
As for `CCc1ccc(CN2CCC(n3nccc3NC(=O)C3CCCC3)CC2)cc1`, the “hERG current change (%, negative = inhibition) at 1uM” value is -68.2%.
Consider `COc1cccc(-c2nc(CS(=O)(=O)CC(=O)NCCCN3CCN(C)CC3)c(C)o2)c1`, for which the “hERG current change (%, negative = inhibition) at 1uM” value was determined as 11.2%.
Take `CCN(CC)CC(=O)Nc1ccc(Cl)cc1C(=O)c1ccccc1`: the “hERG current change (%, negative = inhibition) at 1uM” value turned out to be 6.87%.
With `COc1ccc(C2c3ccc(O)cc3Oc3ncn(Cc4ccccc4)c(=N)c32)cc1OC` (stereo not drawn), the “hERG current change (%, negative = inhibition) at 1uM” value was -0.742%.
`OCCC1CN(CCCc2ccccc2)CCN1Cc1ccccc1` (stereo not drawn): the “hERG current change (%, negative = inhibition) at 1uM” value amounted to -35.6%.
As to `COc1cccc(NC(=O)Cn2nc(Cc3cccnc3)c3ccccc3c2=O)c1`, the “hERG current change (%, negative = inhibition) at 1uM” value came to -8.3%.
For `CS(=O)(=O)Nc1ccc(C(=O)Nc2ccccc2C(=O)NCc2ccco2)cc1`, the “hERG current change (%, negative = inhibition) at 1uM” value is -58%.
`Cc1ccc(S(=O)(=O)N(CCC#N)CCN2CCCC2)cc1`: the “hERG current change (%, negative = inhibition) at 1uM” value amounted to 2.4%.
`O=C1CC(=C2c3ccccc3-c3ccccc32)C(=O)N1CCN1CCN(c2cccc(Cl)c2)CC1`: the “hERG current change (%, negative = inhibition) at 1uM” value was determined as 7.4%.
Consider `O=C(COc1ccc(Cl)cc1)N1CCN(Cc2ccccc2)CC1`, for which the “hERG current change (%, negative = inhibition) at 1uM” value was 3.32%.
For the compound `O=C(CN1CCN(CC(=O)Nc2cccc(F)c2)CC1)Nc1ccc(-c2ccccc2)cc1`, the “hERG current change (%, negative = inhibition) at 1uM” value came out at 13.6%.
With `NC(=O)c1cc(S(=O)(=O)N2CCN(c3ccc([N+](=O)[O-])cc3)CC2)cs1`, the “hERG current change (%, negative = inhibition) at 1uM” value is -59.3%.
In the case of `Cc1ccc(C(=O)NCCN2C3=NC[C@H](C(C)C)N3C[C@H]2Cc2ccc(O)cc2)cc1Br` it was 0.0506%; in that of `O=C(Nc1ccccc1Cl)c1cc(S(=O)(=O)N2CCCCC2)ccc1N1CCOCC1`, -5.21%.
As to `COc1ccc(-n2c(-c3ccccc3)c[n+]3c2CCC3)cc1.[Br-]`, the “hERG current change (%, negative = inhibition) at 1uM” value was found to be 6.43%.
